Source: PubChem BioAssay (EPA / NIEHS)
Records with an inconclusive call do not appear. Calls of active or inactive are those of the source. How the source made its calls, unless noted: active means hit-call score of the fitted dose curve at least 0.9, where 1 is the maximum; inconclusive means response in the unintended direction; inactive means score below 0.9.

Tested on: not listed separately
Assay: STM_H9_OrnCyssISnorm_ratio: Stemina devTOX quickPredict H9 human embryonic stem cell (hESC)-based Assay for Ornithine (ORN):Cystine (CYSS) Ratio (AID 2283714)
In short: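 Steps: H9 hESCs in pluripotent state dosed 72h, medium plus compound renewed every 24h; conditioned medium from the final 24h deproteinized in 40% acetonitrile; ORN and CYSS quantified by UPLC-HRMS with C13 spike-ins; ratio relative to vehicle.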

Row | Compound | AC50 | outcome
1 | O=C1c2ccccc2C(=O)c2c(O)ccc(O)c21 | 10 µM (active) | –
2 | CS(=O)(=O)OCCCCOS(C)(=O)=O | 31.2 µM (active) | –
3 | C=CC(C)(O)CCC=C(C)C (stereo not given) | – | inactive

Read-out: not listed separately
Assay: CEETOX_H295R_MTT_cell_viability: Viability Assessment in the CeeTox HT-H295R MTT Assay (AID 2283718; active means hit-call score of the fitted dose curve at least 0.9, where 1 is the maximum; inactive means score below 0.9;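 on AC50: curve fitted both ways so AC50 may mark viability loss or gain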)
In short: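 MTT reduction (0.5 mg/ml, 4 h at 37 C; absorbance at 570 and 650 nm) gave viability as background-corrected percent change versus controls. H295R cells had 48 h forskolin (10 uM) prestimulation, then 48 h chemical exposure at 0.1% DMSO.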

Row | Compound | outcome | AC50
4 | CC=Cc1ccc(OC)c(OC)c1 | inactive | –
5 | COc1ccc(OC)c(N=Nc2c(O)ccc3ccccc23)c1 | inactive | –
6 | C=C1CC[C@H](O)C/C1=C/C=C1\CCC[C@]2(C)[C@@H]([C@H](C)/C=C/[C@H](C)C(C)C)CC[C@@H]12 | – | 83.4 µM (active)
7 | COc1ccc(CCN2CCC(Nc3nc4ccccc4n3Cc3ccc(F)cc3)CC2)cc1 | inactive | –
8 | CCOC(=O)[C@@H](C)Oc1ccc(Oc2nc3ccc(Cl)cc3o2)cc1 | inactive | –
9 | CCCCCCCCN1CCCC1=O | – | 0.882 µM (active)
10 | OCc1cccc(Oc2ccccc2)c1 | inactive | –
11 | COCCc1ccc(OCC(O)CNC(C)C)cc1 (stereo not given) | inactive | –
12 | CC=Cc1ccc(OCC)c(O)c1 | inactive | –
13 | Nc1ccc(N)c2c1C(=O)c1ccccc1C2=O | inactive | –
14 | CC(C)(C)CC(C)(C)c1ccc(OCCOCC[N+](C)(C)Cc2ccccc2)cc1 | inactive | –
15 | COc1ccc(N=Nc2cc(C)c(N=Nc3ccc(S(=O)(=O)O)cc3)cc2OC)cc1 | inactive | –
16 | C=C[Si]1(C)O[Si](C)(C=C)O[Si](C)(C=C)O[Si](C)(C=C)O1 (stereo not given) | inactive | –
17 | CC1(C)C(=O)N(Cl)C(=O)N1Br | inactive | –
18 | CC(CN=Cc1ccccc1O)N=Cc1ccccc1O (stereo not given) | – | 2.57 µM (active)
19 | BrCc1cccc(Oc2ccccc2)c1 | inactive | –
20 | CC(C)Nc1nc(N)nc(Cl)n1 | inactive | –
21 | O=C(Nc1ccc2c(O)c(N=Nc3ccc(N=Nc4ccc(S(=O)(=O)O)cc4)cc3)c(S(=O)(=O)O)cc2c1)c1ccccc1 | inactive | –
22 | CCC(C)c1cc([N+](=O)[O-])cc([N+](=O)[O-])c1OC(=O)OC(C)C (stereo not given) | inactive | –
23 | CCc1cc(C(C)(C)C)c(O)c(C(C)(C)C)c1 | inactive | –
24 | Cc1cc(=O)oc2cc(N(C)C)ccc12 | inactive | –

Target: Luciferin 4-monooxygenase (Photinus pyralis) (UniProt P08659)
Sequence (P08659 whole entry, looked up): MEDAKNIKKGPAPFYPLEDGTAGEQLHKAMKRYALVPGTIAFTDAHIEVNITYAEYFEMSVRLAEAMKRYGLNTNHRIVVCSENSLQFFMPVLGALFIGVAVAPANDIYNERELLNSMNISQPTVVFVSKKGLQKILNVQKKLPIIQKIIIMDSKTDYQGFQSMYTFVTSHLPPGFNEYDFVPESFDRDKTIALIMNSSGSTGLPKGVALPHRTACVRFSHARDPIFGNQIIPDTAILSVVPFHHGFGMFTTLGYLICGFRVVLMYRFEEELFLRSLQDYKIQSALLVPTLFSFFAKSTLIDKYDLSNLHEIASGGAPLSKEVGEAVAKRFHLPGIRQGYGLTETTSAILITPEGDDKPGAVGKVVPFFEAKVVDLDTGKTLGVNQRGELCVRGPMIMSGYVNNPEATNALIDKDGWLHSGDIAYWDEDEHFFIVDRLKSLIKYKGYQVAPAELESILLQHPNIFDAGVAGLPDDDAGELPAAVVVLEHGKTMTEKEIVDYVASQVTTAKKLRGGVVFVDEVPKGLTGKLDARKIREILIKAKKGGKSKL
Assay: CCTE_Simmons_QuantiLum_inhib_2: CCTE's Firefly Luciferase Inhibition Assay, Simmons Lab (AID 2283767);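 on AC50: potency for inhibitors that lower luciferase luminescence relative to DMSO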
In short: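 Recombinant firefly luciferase (5 ng/well, 200 mM potassium phosphate with 1 mg/ml BSA) was exposed to 8 concentrations from 5 nM to 87.5 uM (final, 0.5% DMSO) for 30 min at 37C in the dark. Loss of luminescence versus DMSO was read after injecting D-luciferin/ATP-analogue reagent.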

Row | Compound | outcome | AC50
25 | Oc1ccc2cc(SSc3ccc4cc(O)ccc4c3)ccc2c1 | inactive | –
26 | CSCCC=O | inactive | –
27 | C=C1CC[C@H](O)C/C1=C/C=C1\CCC[C@]2(C)[C@@H]([C@H](C)/C=C/[C@H](C)C(C)C)CC[C@@H]12 | inactive | –
28 | CCCCCC(C=O)=Cc1ccccc1 | inactive | –
29 | O=C1OC[C@H](Cc2cccc(O)c2)[C@H]1Cc1cccc(O)c1 | inactive | –
30 | CCOc1ccc(N=Nc2ccc(C=Cc3ccc(N=Nc4ccc(OCC)cc4)cc3S(=O)(=O)O)c(S(=O)(=O)O)c2)cc1 | inactive | –
31 | CCCCC(CC)COC(=O)c1ccc(O)cc1 (stereo not given) | inactive | –
32 | COc1ccc(N=Nc2cc(C)c(N=Nc3ccc(S(=O)(=O)O)cc3)cc2OC)cc1 | – | 53.8 µM (active)
33 | CC(CN=Cc1ccccc1O)N=Cc1ccccc1O (stereo not given) | inactive | –
34 | CS(=O)(=O)OCCCCOS(C)(=O)=O | inactive | –
35 | Cc1cc(C)nc(NS(=O)(=O)c2ccc(N)cc2)n1 | inactive | –
36 | O=C(Nc1ccc2c(O)c(N=Nc3ccc(N=Nc4ccc(S(=O)(=O)O)cc4)cc3)c(S(=O)(=O)O)cc2c1)c1ccccc1 | – | 20.7 µM (active)
37 | CCc1cc(C(C)(C)C)c(O)c(C(C)(C)C)c1 | inactive | –
38 | Nc1ccc2cc(S(=O)(=O)O)cc(O)c2c1N=Nc1ccccc1C(F)(F)F | – | 51.7 µM (active)

Tested on: not listed separately
Assay: ACEA_AR_agonist_AUC_viability: ACEA Biosciences xCELLigence Real-Time Cell Analysis on Androgen Receptor Agonism for Viability (AID 2283775);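 on AC50: viability read 80 hours after compound addition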
In short: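 Read-out is area under the impedance curve at 80 h post-dose in 22Rv1 cells, with DMSO as baseline and signal loss taken as reduced viability. Compounds ran in duplicate from 100 uM final.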

Row | Compound | outcome | AC50
39 | C=C1CC[C@H](O)C/C1=C/C=C1\CCC[C@]2(C)[C@@H]([C@H](C)/C=C/[C@H](C)C(C)C)CC[C@@H]12 | inactive | –
40 | CCOC(=O)[C@@H](C)Oc1ccc(Oc2nc3ccc(Cl)cc3o2)cc1 | – | 5.36 µM (active)
41 | OCc1cccc(Oc2ccccc2)c1 | inactive | –
42 | CCCCC(CC)COC(=O)c1ccc(O)cc1 (stereo not given) | inactive | –
43 | Nc1ccc(N)c2c1C(=O)c1ccccc1C2=O | – | 9.05 µM (active)
44 | CC1(C)C(=O)N(Cl)C(=O)N1Br | inactive | –
45 | CC(CN=Cc1ccccc1O)N=Cc1ccccc1O (stereo not given) | – | 6.64 µM (active)
46 | BrCc1cccc(Oc2ccccc2)c1 | inactive | –
47 | CS(=O)(=O)OCCCCOS(C)(=O)=O | inactive | –
48 | O=C(Nc1ccc2c(O)c(N=Nc3ccc(N=Nc4ccc(S(=O)(=O)O)cc4)cc3)c(S(=O)(=O)O)cc2c1)c1ccccc1 | inactive | –
49 | CCc1cc(C(C)(C)C)c(O)c(C(C)(C)C)c1 | inactive | –
50 | Cc1cc(=O)oc2cc(N(C)C)ccc12 | inactive | –

Tested on: not listed separately
Assay: ACEA_AR_antagonist_AUC_viability: ACEA Biosciences xCELLigence Real-Time Cell Analysis on Androgen Receptor Antagonism for Viability (AID 2283776);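 further: 22Rv1 human prostate cancer cells growing on impedance electrode plates; area under impedance growth curve at 80 h after dosing as viability; hits lower the growth signal relative to DMSO meaning cytotoxicity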
In short: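 Viability endpoint from label-free cell-index monitoring: 22Rv1 cultures treated with an eight-point 1:4 dilution series starting at 100 uM final, AUC at 80 h fitted against DMSO.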

Row | Compound | outcome | AC50
51 | OCc1cccc(Oc2ccccc2)c1 | inactive | –
52 | CC(CN=Cc1ccccc1O)N=Cc1ccccc1O (stereo not given) | – | 4.63 µM (active)
53 | CS(=O)(=O)OCCCCOS(C)(=O)=O | inactive | –
54 | CCc1cc(C(C)(C)C)c(O)c(C(C)(C)C)c1 | inactive | –
55 | Cc1cc(=O)oc2cc(N(C)C)ccc12 | – | 0.177 µM (active)
